# TTR transcr act: TTR transcription activators in neuroblastoma reporter cells, primary screen, cell-based, luminescence, SH-SY5Y, TTR promoter Gaussia luciferase; 100% = recombinant luciferase protein wells; activation, % at 16.7 µM; hit rate 1.3% among 92,000;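 active means activation above the mean of all tested compounds plus 3 SD, cut at about 9.5% in these data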;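 further: cells exposed to compounds for one day before reading; 0% = median of all test compound wells on the plate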
# Starred values were filed as active, the others as inactive. This is one part of a sample in which hits are shown more often than they occur.
SMILES,TTR transcr act
C/C(=N/NC(=O)Cc1cccn1C)c1ccccc1,-0.4
Cc1noc(C)c1COc1ccc(C(=O)Nc2ccccn2)cc1,0.3
CCOC(=O)N1CCN(c2cc(=O)n(-c3ccccc3C)c(=O)[nH]2)CC1,-0.7
O=C(OCC#CCSc1nnc(-c2ccc(Cl)cc2)o1)c1ccc(F)cc1,0.7
CC[C@@]1(c2ccc(C)cc2)C(=O)N(C(=O)OC(C)C)N1C(=O)OC(C)C,0.5
CCN(CC)C(=O)O[C@H]1CC[C@@]23CCCN2C(=O)CCC[C@H]3C1,3.2
COc1ccc(CC(=O)N2CCN=C2SC)cc1OC,1.4
O=c1cc(N2CCN(c3ccnc4cc(Cl)ccc34)CC2)[nH]c(=O)n1C1CCCCC1,2.5
Cc1cc(NC(=O)CSc2n[nH]c(-c3cccs3)n2)no1,4.0
COc1ccccc1NC(=O)CCC(=O)Nc1ccccc1OC,9.9*
COc1ccc(COC[C@H](C)N2C[C@@H](C)[C@H](CN(C)S(=O)(=O)c3ccc(F)cc3)OCCCC[C@H](C)Oc3ccc(NC(=O)Nc4ccccc4)cc3C2=O)cc1,-1.8
COc1cc(NC(=O)C(OC(=O)CNC(=O)c2ccccc2)c2ccccc2)cc(C(F)(F)F)c1 (stereo unspecified),2.2
O=C(CSc1nnc(Cc2ccccc2)n1-c1cccc(Cl)c1)N1CCOCC1,21.6*
O=C(Nc1nc2ncccn2c1-c1ccccc1)C1CC1,0.8
Cn1c(=O)cc(SCC(=O)NCc2ccco2)c2ccccc21,11.4*
Cc1nn2c(N3CCN(C(=O)c4ccco4)CC3)cc(C(C)(C)C)nc2c1-c1ccccc1,10.1*
CC(=O)NC1(C(F)(F)F)C(=O)N(Cc2ccccc2)C2=C1C(=O)CC(C)(C)C2 (stereo unspecified),-1.2
O=C(COc1ccc(S(=O)(=O)N2CCCC2)cc1Cl)NCc1ccc2c(c1)OCO2,13.5*
CC(C)c1ccc(NC2CCCN(C(=O)c3cnc4ccccn4c3=O)C2)cc1 (stereo unspecified),0.2
O=C(CCc1nnc(CCCc2ccccc2)o1)N1CCCCCC1,-1.4
Cc1cccc(C)c1NC(=O)CN(C)C(=O)c1cc(S(=O)(=O)N(C)C)ccc1N1CCCC1,1.6
COc1ccc(-c2nc3cc(C)c(Br)c(C)n3c2CC2CCCCC2)cc1OC,2.3
O=C(CCC(=O)c1cccs1)NNC(=O)c1cc(Cl)ccc1Cl,0.3
COc1cc(NC(=O)c2ccc3c(c2)OCO3)ccc1NC(=O)C(C)C,21.2*
CCCSc1nnc(NC(=O)c2ccco2)s1,1.6
SMILES,TTR transcr act
O=C(Oc1coc(CSc2ncccn2)cc1=O)c1ccc([N+](=O)[O-])cc1,5.2
CC(C)(C)S(=O)N1C[C@@H]2CC(=O)C(c3ccccc3)=C2[C@H]1CCO (stereo partly specified),-0.8
COC(=O)[C@]12C[C@H](CC(=O)NCC3CCCCC3)C(=O)N(Cc3ccccc3)C1=C[C@H](COCc1ccccc1)O[C@@H]2C,-0.9
CCOCCCNC(=O)c1cc(C)nn1-c1ccccc1,-0.3
O=C(O)Cn1cc(C(=S)N2CCCCC2)c2ccccc21,-0.1
COC(=O)c1[nH]c2cc(OC)ccc2c1NC(=O)CCN1CCN(c2cccc(C)c2C)CC1,21.6*
O=[N+]([O-])c1cccc2[nH]c(CNc3nc(N4CCOCC4)nc4c3ncn4-c3ccsc3)nc12,1.1
Cc1occc1CNc1ncnc2ccc(-c3ccc4c(c3)OCO4)cc12,1.9
Cn1c(=O)cc(OCCCC(=O)Nc2cc(C(F)(F)F)ccn2)c2ccccc21,1.9
CCOC(=O)c1ccc(N=Nc2c(C)[nH]n(-c3ccccc3)c2=O)cc1,0.4
C[C@H]1[C@@H](OC(=O)NCc2ccco2)CC[C@@]23CCCN2C(=O)CCC[C@@H]13,3.3
CC(C)C[C@@H](NC(=O)OC(C)(C)C)C(=O)N1O[C@]23C=C[C@]14C[C@@H](O)CC[C@]4(C)C2CC[C@]1(C)[C@@H]([C@H](C)/C=C/[C@H](C)C(C)C)CC[C@H]13 (stereo partly specified),1.8
COc1cccc(C(=O)C2CCCN(C(=O)c3ccc(C#CC(C)(C)O)cc3)C2)c1 (stereo unspecified),0.2
NC(=O)COC(=O)c1cc(=O)[nH]c2ccccc12,-0.5
COP(=O)(OC)C(NC(=O)OCc1ccccc1)C(C)C (stereo unspecified),0.0
COc1ccc(Cl)cc1C(=O)O/N=C(\N)c1ccncc1,1.3
CCOC(=O)[C@]12CCCC=C1N(CCCOC)C(=O)[C@@H]2CC(=O)NCC12CC3CC(CC(C3)C1)C2,2.7
Cc1ccc(CN2CCCCC(NC(=O)C(C)(C)C)C2=O)cc1 (stereo unspecified),-1.3
COCCNS(=O)(=O)c1cc(OC)c(Cl)cc1Cl,1.2
CC(C)C[C@H](NC(=O)OC(C)(C)C)C(=O)N[C@@H](CO)[C@H](O)[C@@H]1C[C@@H]1C(=O)N1CCCC1,10.1*
C[C@@H](O[Si](c1ccccc1)(c1ccccc1)C(C)(C)C)[C@@H]1NC(=O)[C@@H]2C[C@]3(Br)c4ccccc4N(S(=O)(=O)c4ccccc4)[C@@H]3N2C1=O,3.1
COc1cc(C(=O)NCCC(=O)NCCCN2CCCCC2)cc(OC)c1OC,19.9*
c1csc(CNc2ncnc3ccc(-c4ccc5c(c4)OCO5)cc23)n1,-2.0
CC(C)CC(c1nnnn1Cc1ccccc1)N1CCC(C(N)=O)CC1 (stereo unspecified),17.8*
Cn1c(O)c(N=NC(=N)N)c2ccccc21,17.3*
SMILES,TTR transcr act
C=C1CCC2C(C)(C)CCC[C@]2(C)[C@H]1CC1=C(O)C(=O)C(CO)=CC1=O (stereo partly specified),-0.8
Cc1cccc(Cn2c(=O)c3c(nc4n3CCN4Cc3ccco3)n(C)c2=O)c1,0.0
COc1ccc(C2C(C(=O)N3CCN(c4ccccc4)CC3)c3ccccc3C(=O)N2C)cc1OC (stereo unspecified),2.0
COC(=O)[C@]12C[C@H](CC(=O)NCc3cccs3)C(=O)N(CCC3=CCCCC3)C1=C[C@H](C1CCCC1)O[C@@H]2C,1.7
CCOC(=O)c1c(C=O)c(C)n(Cc2ccccc2)c1C,11.1*
CCCCCCCCN1C(=O)[C@@H](CC(=O)N2CCC(c3ccccc3)CC2)C[C@@]2(C(=O)OC)C1=C[C@H](C(C)C)O[C@@H]2C1CC1,3.5
C#CCNC(=O)C[C@H]1C[C@@]2(C(=O)OC)C(=C[C@H](C3CCCC3)O[C@@H]2C)N(Cc2cccc3ccccc23)C1=O,-2.0
CCOC(=O)[C@]12CCCC3=C1N(CCC3)C(=O)[C@@H](CC(=O)N1CCN(C(=O)c3ccco3)CC1)C2,1.6
COc1ccc(OC)c(C2C(C(=O)O)c3ccccc3C(=O)N2C)c1 (stereo unspecified),-1.9
CNC[C@H]1Oc2ccc(NC(=O)Cc3cn(C)c4ccccc34)cc2CC(=O)N([C@@H](C)CO)C[C@H]1C,14.9*
CCCc1nc2sc3c(c2c(=O)[nH]1)CCCC3,-1.0
CCOC(=O)c1cccc(-c2cc(C(=O)OC)c3n(c2=O)CCC3)c1,-0.9
CCCC1CCC2(CC1)CCC2OC(=S)Nc1ccccc1 (stereo unspecified),-0.3
CC(C)[C@H](NC(=O)OCc1ccccc1)C(=O)NCc1ccccc1,0.8
O=C(NC12CC3CC(CC(C3)C1)C2)c1ccco1,-0.9
COC(=O)C1=C(C)NC(=O)/C1=C\c1cc(C)n(-c2ccccc2F)c1C,1.4
CC(=O)N(Cc1ccco1)C1(C(=O)NC2CCCCC2)CCCCC1,10.2*
CCCCCCCCN1C(=O)[C@@H](CC(=O)N2CCCCC2)C[C@@]2(C(=O)OC)C1=C[C@H](C(C)C)O[C@@H]2C1CC1,0.4

# Screening results: PubChem, The Scripps Research Institute Molecular Screening Center
